# Assay results published in the supplement of paper PMC7801607.
# Experiments:
# CHO = assay: % viability of CHO cells (MTT); higher = less toxic; settings: 48 h
# Outline: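 Viability was given as a percentage of untreated cells and measured colorimetrically by the tetrazolium (MTT) assay. Before this, CHO cells at 10^6 cells/well in 200 µL attached overnight, then received fresh medium containing compound at 2 or 20 µM for 48 h.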
# HepG2-A16-CD81 = assay: % inhibition of HepG2 viability (CellTiter-Glo); higher = more toxic; settings: 5 µM
# [1] = tested on: Plasmodium falciparum NF54 stage IV/V gametocytes; assay: % inhibition of gametocyte viability (PrestoBlue); higher = more inhibition; settings: 48 h
# Outline: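 Values are percent inhibition of gametocyte viability, normalised to vehicle and kill controls in a single run. Stage IV/V NF54 gametocytes (2% gametocytaemia, 5% haematocrit, 100 µL/well) were held with compound at 1 or 5 µM for 48 h at 37 °C, stationary and hypoxic. Viability was read as 612 nm fluorescence on 70 µL of supernatant after a 2 h incubation with 10 µL PrestoBlue.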
# [2] = tested on: Plasmodium falciparum NF54 asexual blood stage; assay: % inhibition of asexual blood stage proliferation (pLDH); higher = more inhibition; settings: 72 h
# Outline: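 Using 96-well plates, the screen was run twice on separate occasions with Plasmodium falciparum NF54 ring-stage cultures at 1% haematocrit and 2% parasitaemia. Each culture was exposed to compound at 2 or 20 µM for 72 h at 37 °C under a gas mix of 4% CO2, 3% O2 and 93% N2. After incubation, the parasite lactate dehydrogenase assay was read colorimetrically at 620 nm. From this readout, percent inhibition of asexual proliferation was derived against control wells.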
# [3] = tested on: Plasmodium falciparum NF54 stage IV/V gametocytes; assay: % inhibition of gametocyte viability (ATP bioluminescence); higher = more inhibition; settings: 24 h
# Outline: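 Viability of stage IV/V NF54 gametocytes is given as percent inhibition, normalised to control wells in a single run. Gametocytes enriched on density gradients were seeded at 30,000 per well in 96-well plates with compound at 1 or 5 µM and held at 37 °C for 24 h. ATP was then read with the Promega BacTiter Glo bioluminescence system.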
# [4] = tested on: Plasmodium falciparum NF54 stage IV/V gametocytes; assay: % inhibition of gametocyte viability (luciferase reporter); higher = more inhibition; settings: 48 h
# Outline: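 Compound at 1 or 5 µM was added to stage IV/V NF54-Pfs16-GFP-Luc gametocytes (2% gametocytaemia, 2% haematocrit) and incubated stationary and hypoxic at 37 °C for 48 h. A GloMax-Multi+ reader measured luminescence over 10 s integration on 30 µL lysate plus 30 µL Promega luciferin substrate. Percent inhibition values were normalised to controls within a single run.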
# [5] = tested on: Plasmodium berghei ANKA liver stage in HepG2-A16-CD81; assay: % inhibition of liver stage parasite viability (luciferase); higher = more inhibition; settings: 5 µM; 48 h
# Protocol: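 Single-concentration screen of the MMV Pandemic Response Box. P. falciparum NF54 asexual blood stages: pLDH assay, 72 h at 37 °C, 2 and 20 µM, n=2. Stage IV/V gametocytes (NF54): luciferase reporter (NF54-Pfs16-GFP-Luc, 48 h), ATP bioluminescence (24 h) and PrestoBlue (48 h) at 1 and 5 µM, n=1. P. berghei liver stage (luciferase in HepG2-A16-CD81, 48 h post infection) at 5 µM, n=4. All normalised to DMSO and kill controls as % inhibition.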
# 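Throughout, for % inhibition of HepG2 viability (CellTiter-Glo): HepG2-A16-CD81 hepatoma cells plated as in the liver-stage assay but without sporozoites, with DMSO wells as negative and 25 µM puromycin as positive control.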
Compound,% viability of CHO cells (CHO; 2 µM) [%],% viability of CHO cells (CHO; 20 µM) [%],% inhibition of HepG2 viability (HepG2-A16-CD81) [%],% inhibition of gametocyte viability ([1]; 1 µM) [%],% inhibition of gametocyte viability ([1]; 5 µM) [%],% inhibition of asexual blood stage proliferation ([2]; 2 µM) [%],% inhibition of asexual blood stage proliferation ([2]; 20 µM) [%],% inhibition of gametocyte viability ([3]; 1 µM) [%],% inhibition of gametocyte viability ([3]; 5 µM) [%],% inhibition of gametocyte viability ([4]; 1 µM) [%],% inhibition of gametocyte viability ([4]; 5 µM) [%],% inhibition of liver stage parasite viability [5] [%]
CN1CCN(Cc2ccc(-c3cnc4[nH]cc(-c5ccc6[nH]ccc6c5)c4c3)cc2)CC1,68,26.3,21.4,10,< 0,66,66.9,11,65.5,< 0,< 0,33.2
Clc1cc2nc(C3CCNCC3)n(Cc3ccc(CNCCc4cnc[nH]4)cc3)c2cc1Cl,88.7,96.1,2.02,< 0,1.67,27.7,98,< 0,0.428,< 0,< 0,45.7
COc1cc(C)c2c(Oc3cccc(C(F)(F)F)c3)c(OC)cc(NC(C)CCCN)c2n1 (centres undefined),95.6,-0.735,3.86,47.9,71.7,56.5,92.1,< 0,70,< 0,79.6,38.2
CC[C@@H]1C(=O)OC[C@@H]1Cc1cncn1C,111,110,-1.73,< 0,< 0,5.57,14.4,< 0,< 0,< 0,10.7,-7.29
N#Cc1c(F)c(Cl)c(NCc2ccccc2)c(C#N)c1F,102,-2.81,2.78,20.8,49.5,56.1,95.3,< 0,20.5,2.47,52.5,22.3
Cc1ccc(NC(=O)c2cc(Cl)ccc2O)cc1,101,-0.714,29.4,< 0,< 0,57.7,98.8,< 0,< 0,5.12,4.7,78.5
CCOC(=O)N[C@@H]1CC[C@@H]2[C@@H](C1)C[C@H]1C(=O)O[C@H](C)[C@H]1[C@H]2/C=C/c1ccc(-c2cccc(F)c2)cn1,72.3,62.2,7.92,15.9,-0.253,42.6,71.5,17.7,33,7.62,27.4,33.5
Cc1ccc(C)c(OCCCCCCN2C[C@H](O)[C@@H](O)[C@H](O)[C@H]2CO)c1,111,110,4.29,< 0,< 0,8.28,41.4,1.96,< 0,5.24,11,11.6
CC(C)=CCC/C(C)=C/CNCCNC1C2CC3CC(C2)CC1C3 (centres undefined),93.3,65.4,17.1,51.3,89.7,11.7,93,78,90.8,< 0,42.1,21.8
OC(Cn1cncn1)(Cn1cncn1)c1ccc(F)cc1F,76.1,-3.55,-1.31,< 0,< 0,-1.25,-5.32,< 0,< 0,< 0,< 0,19.2
CCN(CC)CCCC(C)Nc1ccnc2cc(Cl)ccc12 (centres undefined),95.9,76.9,8.97,16.9,6,85.8,99.8,< 0,< 0,29.7,5.51,14.3
Nc1ccc(-c2nc3cc(C(F)(F)F)ccc3n2C23CC4CC(CC(C4)C2)C3)cc1,97.3,130,-7.13,22.2,19.2,10.3,67.9,< 0,< 0,< 0,< 0,20.5
CNC(=O)C1O[C@@H](n2cnc3c(NCc4cccc(I)c4)nc(Cl)nc32)[C@H](O)[C@@H]1O (some centres undefined),97.5,132,-10.3,12.5,24.1,33.8,63,< 0,< 0,< 0,< 0,19.8
CC[C@@]1(O)C(=O)OCc2c1cc1n(c2=O)Cc2cc3c(CN(C)C)c(O)ccc3nc2-1,88.8,67.7,35,21.5,26.1,14.3,82.3,6.83,< 0,1.24,5.33,60.8
c1ccc(Cn2c(-c3ccccn3)nc3ccccc32)cc1,75.8,117,1.97,-0.335,3.56,5.52,19.5,< 0,< 0,< 0,11.3,-11
COC(=O)Nc1nc2cc(S(=O)c3ccccc3)ccc2[nH]1 (centres undefined),118,78,12.1,10.1,11.8,8.21,7.99,1.75,< 0,< 0,< 0,9.84
CC(=O)N1c2ccccc2NC2=C(C(=O)CC(C)(C)C2)C1c1ccc(OCc2ccccc2)cc1 (centres undefined),119,85.5,-5.09,27.1,24.2,-13.1,76.9,1.11,3.14,9.92,< 0,27.4
